Bioassay records (PubChem BioAssay)
PGC1a acetyl inh: PGC1a acetylation modulation, inhibitor mode | U2OS PGC1a acetylation, AlphaScreen anti-acetyl-lysine; with virally co-expressed GCN5 acetyltransferase | inhibition, % at 15.6 µM | 350,000 compounds, 0.17% hits;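 active = every replicate shows inhibition of at least 40%; inconclusive = mean inhibition at least 40% but some replicate below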;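 also: 0% = neutral control wells and 100% = positive control wells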
NSD2 HMT inh: inhibitors of human histone methyltransferase NSD2. 310,000 compounds, 0.54% hits. AID 743445. O96028. NSD2 peptide methylation, AlphaScreen, 120 min. inhibition, % at 12.5 µM; in the data active = inhibition above about 50%
Env fusion inh: blocks HIV Env-driven cell-cell fusion; HeLa-JRFL Env/CEM21 cell fusion, luciferase; inhibition, % at 12.3 µM; 360,000 compounds, 1.1% hits; AID 651610;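 active = mean replicate inhibition score of at least 50 and every replicate individually at or above 50; inconclusive = only one of the two criteria met; inactive = mean below 50 and not all replicates reaching 50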;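 also: 0% = plate neutral controls and 100% = maraviroc near 300 nM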
GSIS activator: primary screen for activators of insulin secretion dependent on glucose, INS-1E cells, GLuc reporter luminescence | activation, % at 16.6 µM | 370,000 compounds, 0.61% hits | AID 743287 | INS-1E GLuc reporter insulin secretion, 2-3 h;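 active = lowest replicate activation of at least 40%, so every replicate reaches that level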;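 also: 0% = median of neutral control wells and 100% = median of IBMX positive control wells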
AF4-AF9 inh: blocks AF4 peptide binding to human AF9; P42568; AlphaScreen, biotin-AF4 peptide binding to FLAG-AF9; inhibition, % at 10 µM; 350,000 compounds, 0.47% hits; AID 651704;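 active = every replicate reaching a set inhibition limit, whatever the replicate mean, cut at about 25% in these data; inconclusive = mean inhibition reaches that limit but some replicates miss it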;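 also: 0% = plate neutral control median and 100% = total signal loss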
Alpha artifact: interferes with AlphaScreen signal, flagging NSD2 false positives; 1,500 compounds, 9.4% hits; shares compounds with NSD2 HMT inh; AC35, µM (doses to about 10 µM), for inactives: at the top dose activity change, negative = signal loss; AlphaScreen artifact counterscreen, preloaded methylated H4 peptide; call rule not given here
* = called active by the depositor; ? = inconclusive; · = no result given; + = active, no number; [ ] = another dose, or the depositor's remark. Only some compounds are listed: those with a hit (about 2.1% of all), similar ones and a draw of the others.

SMILES	PGC1a acetyl inh	NSD2 HMT inh	Env fusion inh	GSIS activator	AF4-AF9 inh	Alpha artifact
CCOC(=O)C1CCCN(C(=O)c2ccc(S(=O)(=O)Nc3ccccc3OC)cc2)C1 (centres undefined)	1	54*	-12	-13	0	2%
CCOC(=O)c1sc2nc(C)nc(NC3CCC(O)CC3)c2c1C (centres undefined)	11	91*	-1	45	-22	-5%
COc1ccc(NC(=O)N(C)C[C@H]2Oc3ccc(NC(=O)Nc4cccc5ccccc45)cc3C(=O)N([C@@H](C)CO)C[C@H]2C)cc1	-4	·	-7[16.7 µM]	-1	2	·
O=c1cc(OCc2ccccc2)cc[nH]1	·	82*	9	13	75*	1%
Cc1ccc(NC(=O)c2ccc(S(=O)(=O)N3CCCCCC3)cc2)nc1	-9	-2	-11	7	-36	·
Cc1noc(C)c1S(=O)(=O)N(C)C[C@H]1OCCCC[C@@H](C)Oc2ccc(NC(=O)Nc3ccc4c(c3)OCO4)cc2C(=O)N([C@@H](C)CO)C[C@@H]1C	-5	·	13[16.7 µM]	-5	·	·
Cc1cc(=O)oc(C)c1C(=O)OCC(=O)c1ccccc1	-3	54*	-41	5	·	-5%
CCOC(=O)Nc1cc(C(=O)OC)ccc1C	6	119*	-70	·	·	5%
O=C1C=C(N2CCOCC2)c2ccccc2C1=O	·	+	65*	-15	3	-2%
COc1cc(CCNC2=CC(=O)c3ncccc3C2=O)ccc1O	6	128*	22	-37	2	-3%
Cc1cc(Br)c(S(=O)(=O)NCc2ccncc2)cc1C	·	-2	23	-48	-2	·
CC(NC(=O)OCc1ccccc1)C(=O)NCC1CCCO1 (centres undefined)	-8	6	-5	·	·	·
O=C(Nc1ccc2c(c1)OCO2)Nc1ccc2c(c1)OCO2	·	0	-10	-5	-2	·
CC1(C)OC(=O)C2=C(C[C@@H](CCc3ccccc3)O[C@@H]2c2ccc(F)cc2)O1	·	·	2	-35	-2	·
Cc1cc(C(=O)NC2CCCc3c2cnn3-c2ccc(C)c(C)c2)nc(C)n1 (centres undefined)	33	10	8	-31	0	·
CC(Nc1ccc2ccccc2c1)C(=O)N/N=C/c1ccncc1 (centres undefined)	4	141*	-18	-6	4	-4%
Fc1ccc(CNc2nc(-c3cccnc3)nc3ccccc23)cc1	-2	118*	6	2	1	1%
C[C@H](NC(=O)C[C@H]1C[C@@H]2c3cc(NS(=O)(=O)c4ccc(F)cc4)ccc3O[C@@H]2[C@H](CO)O1)c1ccccc1	1	·	-11[16.7 µM]	-6	0	·
Oc1ccc(C[C@@H]2CNCCN2CCc2cc(C(F)(F)F)cc(C(F)(F)F)c2)cc1	·	·	10	-17	8	·
CC1=CS(=O)(=O)CC1Sc1ncn[nH]1 (centres undefined)	9	144*	·	·	·	-5%
COc1ccc(-c2noc(C3CCCN(C(=O)c4ccccc4)C3)n2)cc1 (centres undefined)	-1	1	-13	-15	4	·
CCn1c(COc2ccccc2C)nnc1SCC(=O)NCc1ccccc1	0	-2	16	-1	·	·
CC1=NN(c2ccc(S(=O)(=O)O)cc2Cl)C(=O)C1	·	71*	11	-3	-2	0%
CC(=O)Nc1cccc(NS(=O)(=O)c2ccccc2[N+](=O)[O-])c1	5	1	-5	6	1	·
C[C@@H]1CCCCO[C@@H](CN(C)Cc2ccccc2)[C@H](C)CN([C@H](C)CO)C(=O)c2cc(NC(=O)CCC(F)(F)F)ccc2O1	3	·	-32[16.7 µM]	-8	-4	·
SMILES	PGC1a acetyl inh	NSD2 HMT inh	Env fusion inh	GSIS activator	AF4-AF9 inh	Alpha artifact
O=C(Nc1ccccc1)c1cccc(N2C(=O)C3C4C=CC(C5CC45)C3C2=O)c1 (centres undefined)	·	-5	8	-25	-3	·
Fc1ccc(C2CCNCC2COc2ccc3c(c2)OCO3)cc1 (centres undefined)	·	64*	-2	-17	32*	-20%
CN1C(=O)CS(=O)c2ccc(C(=O)NCCC3=CCCCC3)cc21 (centres undefined)	3	·	6	8	-2	·
COC(=O)c1ccccc1NC1=C/C(=N\S(=O)(=O)c2ccc(C(=O)O)cc2)c2ccccc2C1=O	·	151*	·	·	·	8.1µM*
C=CCNc1nc(-c2c(C)nc3sccn23)cs1	·	·	-110	·	·	·
Cc1[nH][nH]c(=O)c1C(c1c(C)[nH][nH]c1=O)c1cn(C)c2ccccc12	·	51*	-44	-12	2	-3%
COc1ccc(-n2c3nc4ccccc4nc3c3c(=N)oc(C)nc32)cc1	0	115*	·	-11	·	3%
CC1(C)CC(=O)C(C(C#Cc2ccccc2)C2=C(O)CC(C)(C)CC2=O)=C(O)C1	·	·	-12	22	·	·
CC(=O)O[C@@H]1C[C@H](c2ccccc2)OC(=O)CCCCC1=O	·	·	-11	-6	-2	·
COc1ccc(C(=O)Nn2c(SCC(=O)c3ccc(Cl)cc3)nc3ccccc3c2=O)cc1	-11	116*	-23	·	·	-4%
CCOC(=O)c1sc(N)nc1C(C)C	4	0	·	·	·	·
CC12CCC(C)(c3nc4ccccc4nc31)C2(C)C	-2	53*	4	7	-3	-3%
COc1ccc(Cl)cc1NC(=O)c1cc(-c2ccccc2O)n[nH]1	·	-1	-2	5	·	·
COCCCNC(=O)c1ccccc1Oc1ccccc1	-2	1	·	·	·	·
C[C@H]1CN([C@@H](C)CO)C(=O)c2cc(C#Cc3cccnc3)cnc2O[C@H]1CN(C)C	0	·	-6[16.7 µM]	11	-9	·
Cc1cccc(C)c1NC(=S)N(CCCN1CCN(C)CC1)Cc1cccs1	·	75*	-4	-7	-2	-7%
CC(C)(C)c1[nH]nc2c1C(C1C=CCCC1)C(C#N)=C(N)O2 (centres undefined)	4	127*	-380	·	·	-6%
Cc1cc(SCC(=O)c2ccc(O)c(O)c2)nc2ccccc12	·	67*	-9	9	1	-18%
Nc1nonc1C(=O)NCCNC(=O)c1ccccc1F	6	67*	·	·	·	2%
CCCOc1ccc(-c2nc(SCc3ccccc3)[nH]c(=O)c2C#N)cc1OC	1	66*	15	4	-1	0%
CCOC(=O)C(C(=O)OCC)c1cc(Br)c2noc3c2c1C(=O)c1ccccc1-3	-5	97*	·	·	·	-14%
COc1ccc(/C=C(\NC(=O)c2ccccc2)C(=O)NNC(=O)CCN2CCOCC2)cc1	-3	-2	-58	10	0	·
C/C(=N\O)C(C)Oc1ccc(Cl)cc1 (centres undefined)	2	65*	-6	9	-1	2%
C=CCn1c(SCC(=O)N2CCN(c3ccccc3)CC2)nnc1-c1ccco1	·	84*	20	3	·	-5%
Cc1cc(=O)n(Cc2ccccc2)c(O)c1C#N	2	53*	1	-15	-4	-7%
